test system: LXRb homodimer (NR concentration 270 nM); assay: PBM binding z-score (relative to random genomic background probes); higher = stronger binding; sequences stand for … in GC…GCGATTGACAGCGTAGAATGAAGG
Summary of the method: (§1)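 For binding z-scores, the reference was random background probes on custom Agilent 4×180K protein-binding microarrays. These arrays were incubated 1 h with ligand-free nuclear receptor dimers in PBS pH 7.4, 2% milk, 0.02% Triton X-100, 1 mM DTT, 0.2 mg/mL BSA and 0.4 mg/ml salmon testes DNA. Fluorescence was scanned after antibody detection of each partner (one per run) and regression-normalized.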

| Sequence | PBM binding z-score |
| --- | --- |
| ATATGTAGGCTAGGGTCATTCAGAAAGTAGGGAA | 0.611 |
| CGAACTTGGTCACCAGGACAGTGAAGAGGTTGGA | -0.791 |
| ATATGTAGGTTAGGGGCATTCAGAAAGTAGGGAA | 2.52 |
| ATATGTAGGTTAGGGTCATTAAGAAAGTAGGGAA | 1.52 |
| ATATGTAGGTTTGGGTCATTCAGAAAGTAGGGAA | 1.68 |
| ATATGTAAGTTAGGGTCATTCAGAAAGTAGGGAA | 1.31 |
| ATATGAAGGTTAGGGTCATTCAGAAAGTAGGGAA | 1.7 |
| CGAACTAGGTCAATGGACAGTGAAAGGCGACGTA | -0.604 |
| CGAACTAGGTAACCAGGACAGTGAAGAGGTTGGA | -0.784 |
| ATATGGAGGTTAGGGTCATTCAGAAAGTAGGGAA | 2.02 |
| CGAACTAGGTCACCAGGGCAGTGAAGAGGTTGGA | -0.639 |
| CGAACTAGGTCACCAGGACATTGAAGAGGTTGGA | -0.284 |
| CGAACTAGGTCAAAGGACAGCGAAAGGCGACGTA | -0.366 |
| CGAACTAGGCCACCAGGACAGTGAAGAGGTTGGA | -0.94 |
| CGAACTAGGGCACCAGGACAGTGAAGAGGTTGGA | -1.24 |
| CCAACTAGGTCACCAGGACAGTGAAGAGGTTGGA | 0.121 |
| CGAACTAGGTCAAAGTACAGTGAAAGGCGACGTA | 0.12 |

test system: PPARa:RXRa (NR concentration 270 nM, RXRa partner concentration 90 nM); assay: as above
Summary of the method: as §1

| Sequence | PBM binding z-score |
| --- | --- |
| CGATCTAGGTCACCAGGACAGTGAAGAGGTTGGA | 4.81 |
| CGAACTAGATCACCAGGACAGTGAAGAGGTTGGA | -0.082 |
| CGAACTAGGTCACCTGGACAGTGAAGAGGTTGGA | 5 |
| ATATGTAGGTTAGGGTCTTTCAGAAAGTAGGGAA | 3.21 |
| CGAACTAGGTCAAAGGACAGTGGAAGGCGACGTA | 5.49 |
| CGAACTAGGTCACCAGGACAGTGCAGAGGTTGGA | 5.21 |
| CGAACTAGGTCAAAGGACAGTGATAGGCGACGTA | 5.27 |
| ATATGTAGGTTAGTGTCATTCAGAAAGTAGGGAA | 3.21 |
| CGTACTAGGTCACCAGGACAGTGAAGAGGTTGGA | 4.67 |
| ATATGTAGGTTAGGCTCATTCAGAAAGTAGGGAA | 2.21 |
| ATATGCAGGTTAGGGTCATTCAGAAAGTAGGGAA | 5.12 |
| CGAACTAGGTCACCAGGAGAGTGAAGAGGTTGGA | 4.87 |
| CGAACTAGGTCAAATGACAGTGAAAGGCGACGTA | 5.2 |
| CGAACTAGGTCAAAGGACAGTGACAGGCGACGTA | 5.56 |
| ATAAGTAGGTTAGGGTCATTCAGAAAGTAGGGAA | 5.65 |
| CGAACTAGGTCACCAGGACAGTAAAGAGGTTGGA | 5.1 |
| ATATGTAGGTGAGGGTCATTCAGAAAGTAGGGAA | 5.07 |
| CGAACTAGGTCAGCAGGACAGTGAAGAGGTTGGA | 3.76 |
| CGAACTAGGTCAAAGGACAATGAAAGGCGACGTA | 5.61 |
| CGATCTAGGTCAAAGGACAGTGAAAGGCGACGTA | 5.27 |

| Sequence | PBM binding z-score |
| --- | --- |
| ATATGTAGGTTAGAGTCATTCAGAAAGTAGGGAA | 2.75 |
| CGAACTAGGTCACCAGGACAGTGAAGAGGTTGGA | 5.04 |
| ATATGTAGGCTAGGGTCATTCAGAAAGTAGGGAA | 5.08 |
| CGAACTTGGTCACCAGGACAGTGAAGAGGTTGGA | 0.239 |
| ATATGTAGGTTAGGGGCATTCAGAAAGTAGGGAA | 3.8 |
| ATATGTAGGTTAGGGTCATTAAGAAAGTAGGGAA | 5.58 |
| ATATGTAGGTTTGGGTCATTCAGAAAGTAGGGAA | 3.1 |
| ATATGTAAGTTAGGGTCATTCAGAAAGTAGGGAA | 4.91 |
| ATATGAAGGTTAGGGTCATTCAGAAAGTAGGGAA | 5.23 |
| CGAACTAGGTCAATGGACAGTGAAAGGCGACGTA | 4.39 |
| CGAACTAGGTAACCAGGACAGTGAAGAGGTTGGA | 1.66 |
| ATATGGAGGTTAGGGTCATTCAGAAAGTAGGGAA | 5.63 |
| CGAACTAGGTCACCAGGGCAGTGAAGAGGTTGGA | 5.2 |
| CGAACTAGGTCACCAGGACATTGAAGAGGTTGGA | 5.35 |
| CGAACTAGGTCAAAGGACAGCGAAAGGCGACGTA | 5.76 |
| CGAACTAGGCCACCAGGACAGTGAAGAGGTTGGA | 1.98 |
| CGAACTAGGGCACCAGGACAGTGAAGAGGTTGGA | 2.31 |
| CCAACTAGGTCACCAGGACAGTGAAGAGGTTGGA | 4.66 |
| CGAACTAGGTCAAAGTACAGTGAAAGGCGACGTA | 5.46 |

test system: PPARg:RXRa (NR concentration 180 nM, RXRa partner concentration 90 nM); assay: as above
Summary of the method: as §1

| Sequence | PBM binding z-score |
| --- | --- |
| CGATCTAGGTCACCAGGACAGTGAAGAGGTTGGA | 8.42 |
| CGAACTAGATCACCAGGACAGTGAAGAGGTTGGA | 0.66 |
| CGAACTAGGTCACCTGGACAGTGAAGAGGTTGGA | 8.13 |
| ATATGTAGGTTAGGGTCTTTCAGAAAGTAGGGAA | 4.93 |
| CGAACTAGGTCAAAGGACAGTGGAAGGCGACGTA | 9.71 |
| CGAACTAGGTCACCAGGACAGTGCAGAGGTTGGA | 8.59 |
| CGAACTAGGTCAAAGGACAGTGATAGGCGACGTA | 10.2 |
| ATATGTAGGTTAGTGTCATTCAGAAAGTAGGGAA | 4.15 |
| CGTACTAGGTCACCAGGACAGTGAAGAGGTTGGA | 7.91 |
| ATATGTAGGTTAGGCTCATTCAGAAAGTAGGGAA | 2.96 |
| ATATGCAGGTTAGGGTCATTCAGAAAGTAGGGAA | 4.09 |
| CGAACTAGGTCACCAGGAGAGTGAAGAGGTTGGA | 8.26 |
| CGAACTAGGTCAAATGACAGTGAAAGGCGACGTA | 8.2 |
| CGAACTAGGTCAAAGGACAGTGACAGGCGACGTA | 10.5 |
| ATAAGTAGGTTAGGGTCATTCAGAAAGTAGGGAA | 8.07 |
| CGAACTAGGTCACCAGGACAGTAAAGAGGTTGGA | 9.15 |
| ATATGTAGGTGAGGGTCATTCAGAAAGTAGGGAA | 7.86 |
| CGAACTAGGTCAGCAGGACAGTGAAGAGGTTGGA | 5.96 |
| CGAACTAGGTCAAAGGACAATGAAAGGCGACGTA | 10.3 |
| CGATCTAGGTCAAAGGACAGTGAAAGGCGACGTA | 10.3 |

| Sequence | PBM binding z-score |
| --- | --- |
| ATATGTAGGTTAGAGTCATTCAGAAAGTAGGGAA | 4.27 |
| CGAACTAGGTCACCAGGACAGTGAAGAGGTTGGA | 8.82 |
| ATATGTAGGCTAGGGTCATTCAGAAAGTAGGGAA | 5.38 |
| CGAACTTGGTCACCAGGACAGTGAAGAGGTTGGA | 0.758 |
| ATATGTAGGTTAGGGGCATTCAGAAAGTAGGGAA | 5.77 |
| ATATGTAGGTTAGGGTCATTAAGAAAGTAGGGAA | 7.9 |
| ATATGTAGGTTTGGGTCATTCAGAAAGTAGGGAA | 2.34 |
| ATATGTAAGTTAGGGTCATTCAGAAAGTAGGGAA | 2.88 |
| ATATGAAGGTTAGGGTCATTCAGAAAGTAGGGAA | 4 |
| CGAACTAGGTCAATGGACAGTGAAAGGCGACGTA | 6.92 |
| CGAACTAGGTAACCAGGACAGTGAAGAGGTTGGA | 2.32 |
| ATATGGAGGTTAGGGTCATTCAGAAAGTAGGGAA | 5.01 |
| CGAACTAGGTCACCAGGGCAGTGAAGAGGTTGGA | 8.69 |
| CGAACTAGGTCACCAGGACATTGAAGAGGTTGGA | 8.44 |
| CGAACTAGGTCAAAGGACAGCGAAAGGCGACGTA | 10.8 |
| CGAACTAGGCCACCAGGACAGTGAAGAGGTTGGA | 3.12 |
| CGAACTAGGGCACCAGGACAGTGAAGAGGTTGGA | 4.04 |
| CCAACTAGGTCACCAGGACAGTGAAGAGGTTGGA | 8.3 |
| CGAACTAGGTCAAAGTACAGTGAAAGGCGACGTA | 9.58 |
